Measured values from PubChem BioAssay AID1745850 (National Center for Advancing Translational Sciences (NCATS), 2022).
Screen size: about 2,100 compounds; about 260 (12%) were called active. Roughly 58% stayed inconclusive and do not appear here. Calls come from the whole dose curve; as a rule, active = well fitted cell-killing curve with a large enough effect; inconclusive = small, poorly fitted or top-dose-only effect, or effect the other way; inactive = flat fitted curve, though single readings scatter. The list shows a part of the results.

Experiment: Viability Counterscreen for Confirmatory qHTS for Inhibitors of ATXN expression; note: nearly all actives have a fitted effect of over 50% in size
Settings: HEK-293 ATXN2-luc cells viability, CellTiter-Fluor, 24 h; activity change, negative = cytotoxicity: at the top concentration
Procedure, shortened: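 Cells with an ATXN2-luciferase reporter were dosed in a dilution series for 24 h at 37 degrees C. Viability was read first with Gly-Phe-AFC at 25 uM final (fluorescence, ex 405/em 540), then SteadyGlo luminescence. Medium-only wells defined 100% inhibition.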
Potency is the fitted concentration of half-maximal effect.

Structure (SMILES) | activity change, negative = cytotoxicity | Potency
O=c1c2c3c(sc2ncn1/N=C/c1ccc([N+](=O)[O-])o1)CCCC3 | – | 3.55 µM (active)
Cn1c(S(=O)(=O)c2ccc([N+](=O)[O-])cc2)nc(Br)c1Br | -5.53% (inactive) | –
COc1ccc(-c2c[n+]3c4n2CCCCC4=C(c2ccc(Br)cc2)C3)cc1 | -28.7% (inactive) | –
CC[n+]1c(C=C2C=C(C)OC(C)=C2)sc2ccccc21 | – | 11.2 µM (active)
CC(=O)NC(c1ccc(C)cc1)c1cc(Cl)c2cccnc2c1O (stereo not given) | – | 11.2 µM (active)
CCn1ccnc1CN1CCCC(C(=O)c2ccc3cc(OC)ccc3c2)C1 (stereo not given) | -9.79% (inactive) | –
c1ccc2c(c1)c1c(c3ccccc32)CN2CCCC2C1 (stereo not given) | -16.7% [at 57.5 µM] (inactive) | –
O=C(CN1CCN(C(=O)c2ccc(-c3nc4ccccc4s3)o2)CC1)Nc1ccccc1Cl | – | 3.55 µM (active)
Cc1ccc2nc(NC(=O)CSCC(=O)OCC(=O)c3ccc(Br)cc3)sc2c1 | -7.59% [at 57.5 µM] (inactive) | –
O=C(NCCc1csc(-c2cccnc2)n1)c1cccc(Cl)c1 | -18.1% [at 57.5 µM] (inactive) | –
CN1CCC(N(C)C(=O)c2ccc(Cl)c(S(=O)(=O)N3CCc4ccccc43)c2)CC1 | -25.1% [at 57.5 µM] (inactive) | –
COc1ccc(OCCNC(=O)C2(C)CCN2Cc2ccc3ccccc3c2)cc1 (stereo not given) | -28.2% [at 57.5 µM] (inactive) | –
CC(=O)c1cccc(-c2csc3ncnc(Sc4nnnn4C)c23)c1 | – | 11.2 µM (active)
Cc1cc(Oc2ccc(Cl)cc2)nc(-c2ccccn2)n1 | -12.9% [at 57.5 µM] (inactive) | –
CC(C)CC(=O)NC(=S)NNC(=O)c1ccc(NC(=O)C2CCCCC2)cc1 | 4.48% (inactive) | –
O=C(N/N=C/c1ccccc1O)/C(=C/c1ccccc1)CCO | -4.41% (inactive) | –
Cc1ccc(SC2=C(N(C)C)C(=O)c3ccccc3C2=O)cc1 | -9.87% [at 57.5 µM] (inactive) | –
CC(C)=CCc1c(O)cc2oc3c(CC=C(C)C)c(O)c(O)c(CC=C(C)C)c3c(=O)c2c1O | -29.3% (inactive) | –
Cc1cc(O)c(C(C)C)cc1N=Cc1ccccc1[N+](=O)[O-] | -7.78% [at 57.5 µM] (inactive) | –
CC1CCCN(S(=O)(=O)c2ccc(C(=O)Nc3nnc(-c4ccccc4Cl)o3)cc2)C1 (stereo not given) | -17.5% (inactive) | –
CCN1CC2=C(OC(N)=C(C#N)C2c2cccs2)/C(=C\c2cccs2)C1 (stereo not given) | -21.6% (inactive) | –
N#Cc1ccc(-c2nc3cc(Cl)ccc3c(=O)n2O)cc1 | -15.2% (inactive) | –
Cc1cccc(/C=N/NC(=O)c2c(-c3ccccc3)noc2C)c1O | -17.6% (inactive) | –
Cn1c2c(c(=O)[nH]c1=O)C(c1cccc(O)c1)C1=C(N2)c2ccccc2C1=O (stereo not given) | – | 22.4 µM (active)
O=C(Nc1ccc(Cl)c(Cl)c1)Nc1nnc(CSc2ccccc2)s1 | – | 2.51 µM (active)
O=C(CNC(=O)c1cccc(Br)c1)N/N=C/c1cc(Br)cc(Br)c1O | -26.1% [at 57.5 µM] (inactive) | –
CCc1ccc(OCC(=O)N/N=C(\C)c2ccc(O)cc2O)cc1 | -4.52% (inactive) | –
O=C1/C(=C\c2cc(Cl)c(O)c(Cl)c2)SC(=S)N1Cc1ccccc1 | – | 15.8 µM (active)
N=c1ccn(CC(=O)c2ccc(-c3ccccc3)cc2)cc1 | -19.1% (inactive) | –
O=C(Nc1cccc(S(=O)(=O)N2CCOCC2)c1)c1ccc2c(=O)n3c(nc2c1)CCCCC3 | -27.9% (inactive) | –
